# CYP2C9 inhib: human CYP2C9 inhibition. CYP2C9 Supersomes, luciferin-H conversion, luminescence. P11712. 96,000 tested, 20% active. AID 777. inhibition, % at 5 µM;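 active = blocking of liver enzyme CYP2C9 beyond about 50% at 5 µM, limit read from the data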
# CYP2C19 inhib: inhibitors of human CYP2C19 | AID 778 | 96,000 tested, 21% active | inhibition, % at 5 µM | CYP2C19 Supersomes, luciferin-H EGE luminescence, 30 min;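 active = CYP2C19 inhibition above a set limit at 5 µM in the primary screen, cut at about 50% in these data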;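 also: plate controls were negative control wells for no effect and 2.5 mM tranylcypromine positive control for full effect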
# Target sequence (P33261 whole entry, looked up): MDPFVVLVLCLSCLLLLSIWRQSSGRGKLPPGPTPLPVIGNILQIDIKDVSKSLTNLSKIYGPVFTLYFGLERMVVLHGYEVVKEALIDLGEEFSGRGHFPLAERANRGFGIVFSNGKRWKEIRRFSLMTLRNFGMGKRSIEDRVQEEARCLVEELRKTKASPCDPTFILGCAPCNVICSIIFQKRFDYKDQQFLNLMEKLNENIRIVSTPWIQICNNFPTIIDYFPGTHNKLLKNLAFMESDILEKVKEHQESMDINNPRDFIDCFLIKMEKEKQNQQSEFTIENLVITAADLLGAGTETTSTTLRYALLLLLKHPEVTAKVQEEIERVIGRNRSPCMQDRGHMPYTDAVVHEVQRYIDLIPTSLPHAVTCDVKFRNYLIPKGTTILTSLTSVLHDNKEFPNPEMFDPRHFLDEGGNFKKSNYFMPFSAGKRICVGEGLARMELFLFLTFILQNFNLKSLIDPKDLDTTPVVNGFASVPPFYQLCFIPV
# CYP2C9 activ: increases human cytochrome P450 2C9 activity; P11712; recombinant CYP2C9, luciferin-H conversion, luminescence; active compounds read high; factor 1 = untreated enzyme, 0 = blocked; activation factor at 5 µM; 96,000 tested, 1.4% active;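 active = activation factor of 2 or more for CYP2C9 at a 5 µM dose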;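 also: 0 = sulfaphenazole-blocked wells and 1 = vehicle-only wells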
# PLK1 inh: PLK1 (human) kinase inhibition; recombinant PLK1 kinase, TR-FRET peptide phosphorylation; inhibition, % at 10 µM; 97,000 tested, 0.53% active;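 active = inhibition of 50% or more in the single-concentration screen; inactive = inhibition below 50%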;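 also: 0% = DMSO max control and 100% = H-89 dihydrochloride min control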
# Plk1 PBD FP: Plk1 (human) PBD binding inhibition. Plk1 PBD phosphopeptide binding, fluorescence polarization. inhibition, %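 (tested at about 20 µM)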. P53350. 97,000 tested, 0.13% active; in the data active = inhibition above about 34%, passing the limit was not always enough
# CYP2C19 activ: increases human CYP2C19 enzyme activity | 96,000 tested, under 10 active | recombinant CYP2C19, luciferin-H EGE luminescence; active compounds read high; 0 = fully inhibited enzyme, 1 = untreated enzyme | P33261 | activation factor at 5 µM;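 active = activation factor of at least 2 at 5 µM in the primary screen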;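 also: 0 = wells with 2.5 mM tranylcypromine and 1 = vehicle-only wells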
# * marks the source's active call; other numbers are inactive results; nt = no result shown. A selection: hits, their analogues and other compounds. The true share with any hit is near 28%.
SMILES,CYP2C9 inhib,CYP2C19 inhib,CYP2C9 activ,PLK1 inh,Plk1 PBD FP,CYP2C19 activ
CCc1ccc2c(c1)C(c1cccs1)=NNC(c1cccnc1)=N2,40,33,0.6,-4,-22,0.7
CC(=O)NCCCc1c[nH]c2ccc(Cl)cc12,47,80*,0.5,-12,-18,0.2
CCCCC(=O)NCCNC(=O)c1cc(OCC(F)(F)F)ccc1OCC(F)(F)F,25,12,0.7,1,4,0.9
O=C(N/N=C/c1ccccc1)c1sccc1OCc1ccc(F)cc1,70*,37,0.3,-4,-2,0.6
Cc1ccc(NC(=O)CC2COc3ccccc3O2)cc1 (stereo not given),29,69*,0.7,-3,-6,0.3
CCOC(=O)CSCC(NC(=O)OC(C)(C)C)C(=O)OCC (stereo not given),6,21,0.9,-3,10,0.8
c1ccc(C2CC(c3cccs3)n3nnnc3N2)cc1 (stereo not given),74*,83*,0.3,-13,-12,0.2
O=S(=O)(Nc1cccc(-c2nc3cccnc3s2)c1)c1ccc2c(c1)OCCO2,85*,3,0.2,-6,16,1
O=C(CSCc1ccccc1)N1CCN(Cc2ccc3c(c2)OCO3)CC1,nt,nt,nt,-11,2,nt
O=C(COC(=O)c1cccc(S(=O)(=O)NCc2ccccc2)c1)Nc1ccccc1OC(F)F,21,60*,0.8,-4,-12,0.4
COc1ccc(-n2nnc3c(SCC(=O)c4ccccc4)ncnc32)cc1,-3,-6,1,-1,6,1.1
Cc1occc1C(=O)NNC(=S)Nc1cccc([N+](=O)[O-])c1,12,24,0.9,-11,6,0.8
O=C(NCc1ccccc1)NC1(C(=O)N2CCN(c3ccccc3)CC2)CCCCC1,33,57*,0.7,-4,23,0.4
COc1cc(C2=NOC(C(=O)NCc3ccc(F)cc3)C2)cc(OC)c1OC (stereo not given),-61,69*,1.6,-11,35,0.3
CN1C(=O)N2CN(C3CCCCC3)CN3C(=O)N(C)C1C23 (stereo not given),-16,-5,1.2,-12,15,1
Cc1c(C(=O)NCC2CCCO2)sc2nc(-c3ccc(F)cc3)cn12 (stereo not given),55*,-2,0.4,nt,nt,1
O=S(=O)(NC1CCCCC1)c1ccc(S(=O)(=O)N2CCN3CCCC3C2)cc1 (stereo not given),34,37,0.7,-10,-16,0.6
CCCCCCOC(=O)C(C#N)c1nc2ccccc2nc1N1CCN(C)CC1 (stereo not given),0,30,1,1,-6,0.7
COc1ccc(/C=N/Nc2ncc(-c3ccccc3)cn2)c(OC)c1,nt,nt,nt,-11,-6,nt
c1ccc(CCc2nc(-c3ccc(-n4cccc4)cc3)no2)cc1,0,-11,1,2,-4,1.1
COC(=O)c1ccccc1NC(=O)CSc1nnc(-c2cccnc2)n1C,nt,nt,nt,9,22,nt
COc1ccc(NC(=O)c2cc(-c3cc(C)cc(C)c3O)n[nH]2)cc1Cl,10,39,0.9,-8,-17,0.6
COC(=O)c1nnn(CC(=O)Nc2ccc(C)c(F)c2)c1C(=O)OC,2,19,1,-11,-19,0.8
CC(C)OP(C)(=O)CN1CCN(CP(C)(=O)OC(C)C)CC1 (stereo not given),8,-1,0.9,6,-12,1
COc1ccccc1NC(=O)C1CCCN(S(=O)(=O)c2cccc3nsnc23)C1 (stereo not given),71*,72*,0.3,-14,-15,0.3
SMILES,CYP2C9 inhib,CYP2C19 inhib,CYP2C9 activ,PLK1 inh,Plk1 PBD FP,CYP2C19 activ
CCn1c(Cc2ccc(OC)cc2)nnc1SCC(=O)Nc1nc2ccccc2s1,20,18,0.8,-9,-9,0.8
O=C(OCCN1C(=O)c2ccccc2C1=O)C1CCN(S(=O)(=O)c2cccs2)CC1,97*,86*,0,-9,6,0.1
Cc1cc([N+](=O)[O-])cnc1NC(C)c1ccccc1 (stereo not given),50,65*,0.5,-6,7,0.4
CC(C)C(=O)Nc1ccc(C(=O)NNC(=O)c2ccco2)cc1,-7,0,1.1,-9,19,1
O=C(CCCn1c(SCC(=O)c2ccc(Cl)cc2)nc2ccccc2c1=O)NCc1ccco1,54*,19,0.5,-18,-12,0.8
COc1ccc(-c2cc(C(=O)O)c3ccccc3n2)c(OC)c1,62*,5,0.4,-3,19,1
Nc1c(-c2ccccc2)cnn1C1CCS(=O)(=O)C1 (stereo not given),-1,4,1,-8,-12,1
CCn1nnnc1SCC(=O)NCc1cccs1,-5,10,1,3,-13,0.9
COc1ccc(Cl)cc1Nc1nc(-c2sc(NC(=O)c3ccccc3)nc2C)cs1,68*,37,0.3,-12,-8,0.6
CCOC(=O)C1=C(C)NC(SCC(=O)Nc2nc(C)cs2)=C(C#N)C1c1cccs1 (stereo not given),96*,85*,0,-1,1,0.1
O=C(CN1C(=O)c2ccccc2S1(=O)=O)NC1CCCCCC1,12,66*,0.9,nt,nt,0.3
O=C(O)c1ccc(Cl)c(NC(=O)C2CCCN2S(=O)(=O)c2cccc3nsnc23)c1 (stereo not given),-4,-19,1,8,0,1.2
O=C(NCC1CCCO1)C1CCCN(S(=O)(=O)c2cccc3nsnc23)C1 (stereo not given),-25,-5,1.2,-1,-5,1.1
COc1ccc(NC(=O)N(CCN2CCCC2)Cc2cc3cc(OC)c(OC)cc3[nH]c2=O)cc1,75*,2,0.3,-9,-7,1
CCOC(=O)c1ccc(NC(=O)CSc2nnc(COc3ccccc3)n2C)cc1,2,14,1,-10,-23,0.9
CC(C)C(=O)Nc1ccc(NC(=O)c2cccc(F)c2)cn1,-2,2,1,-3,14,1
CCS(=O)(=O)Nc1ccc(C(=O)CC2(O)C(=O)Nc3ccccc32)cc1 (stereo not given),1,-12,1,-13,1,1.1
C=CCNc1nc(Nc2ccc(OC)cc2)nc(OC)n1,-5,-10,1.1,-11,3,1.1
O=C(c1ccc2snnc2c1)N1CCN(c2ccccc2)CC1,65*,100*,0.3,-4,7,0
Cc1ccc(C(=O)n2cnnc2N)cc1C,-24,-2,1.2,8,-13,1
O=C(c1cn(CC(=O)N2CCCC2)c2ccccc12)C1CCCCC1,50*,54*,0.5,4,-27,0.5
COc1ccc(S(=O)(=O)NCCOc2ccccc2)cc1OC,-186,100*,2.9*,-20,0,0

# Assay outcomes as filed in PubChem BioAssay.
